Measurements from PubChem BioAssay.
A number with no mark means an inactive call.

Tested on: XIP peptide (Xip251-270) binding
Experiment: small-molecule binders of XIP peptide, primary screen, biochemical, small-molecule microarray, fluorescence 635/667 nm, 0.1 µg/mL protein (AID 1182)
Details: fluorescent protein binding, 635 nm, higher = more signal, called active from +8 up or from −8 down

Row | Compound | composite z-score
1 | CCCC[C@H]1OB(O)C[C@H]2C1=C(COc1ccccc1)C[C@H]1C(=O)C=CC(=O)[C@H]12 | 0.0738
2 | COCCOC(=O)N1C(=O)[C@@]2(c3ccccc31)[C@H](C(=O)N1CCN(c3ncccn3)CC1)[C@H]1C(=O)O[C@H](c3ccccc3)[C@H](c3ccccc3)N1[C@@H]2c1ccccc1OCCO | 0.044
3 | COC(=O)[C@@]1(Cc2ccccc2)[C@H]2c3cc(C(=O)N(C)C)n(CCO)c3C[C@H]2CN1C(=O)c1ccccc1 | 1.42
4 | [N-]=[N+]=Nc1ccccc1[C@@H]1OC(c2ccc(OCCCO)cc2)=N[C@]1(Cc1ccccc1)C(=O)NCCN1CCOCC1 | 0.764
5 | COc1cc(C(O)C2C=CC3C(=O)N(c4ccccc4)C(=O)C3N2Nc2ccccc2)cc(OC)c1OC (centres undefined) | 1.1
6 | C=CCC(OC(C)=O)[C@@H]1[C@@H](N(Cc2ccc(-c3ccccc3)cc2)C(=O)c2cccc3ccccc23)c2cc(OCCCO)ccc2N1C(=O)Cc1ccc(OC)cc1 (some centres undefined) | 0.15
7 | Cc1ccc(N2C(=O)c3ccccc3[C@](C)(C(=O)NCCCN(C)C)[C@@H]2c2ccc(CO)cc2)nc1 | 0.0854
8 | CCOC(=O)C[C@H]1[C@H](OC(=O)Cc2ccc3c(c2)OCO3)[C@@H](NC(=O)Cc2ccc(OC)cc2)c2cc(OCCCO)ccc2N1C(=O)Cc1ccc(OC)cc1 | -0.0299
9 | O=C1N(CCS(=O)(=O)c2ccccc2)c2ccccc2C[C@]12N=C(c1ccc(OCCCO)cc1)O[C@@H]2c1ccccc1 | 0.412
